Measured values as given in the supplement of paper PMC6555819.

Tests used:
Experiment in all cases: PBM binding z-score (relative to random genomic background probes); higher = stronger binding; sequences stand for … in GC…GCGATTGACAGCGTAGAATGAAGG
[1] = system: FXR:RXRa (NR concentration 270 nM, RXRa partner concentration 90 nM)
Summary of the method: (§1)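 Binding z-scores were set against random background probes. The data came from custom Agilent 4×180K protein-binding microarrays carrying double-stranded probes with 34-nt variable regions, incubated 1 h with ligand-free nuclear receptor dimers. Partner-specific antibodies detected binding, and scanned fluorescence was regression-normalized.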

[2] = system: LXRa:RXRa (NR concentration 270 nM, RXRa partner concentration 90 nM)
Summary of the method: as §1

[3] = system: LXRa homodimer (NR concentration 270 nM)
Summary of the method: as §1

[4] = system: LXRb:RXRa (NR concentration 270 nM, RXRa partner concentration 90 nM)
Summary of the method: as §1

[5] = system: LXRb homodimer (NR concentration 270 nM)
Summary of the method: as §1

[6] = system: PPARa:RXRa (NR concentration 270 nM, RXRa partner concentration 90 nM)
Summary of the method: as §1

[7] = system: PPARg:RXRa (NR concentration 180 nM, RXRa partner concentration 90 nM)
Summary of the method: as §1

[8] = system: PPARg:RXRa 270nM:90nM, anti-RXR (NR concentration 270 nM, RXRa partner concentration 90 nM)
Summary of the method: as §1

[9] = system: PPARg:RXRa 30nM:10nM, anti-RXR (NR concentration 30 nM, RXRa partner concentration 10 nM)
Summary of the method: as §1

[10] = system: PPARg:RXRa 90nM:30nM, anti-RXR (NR concentration 90 nM, RXRa partner concentration 30 nM)
Summary of the method: as §1

Row | Sequence | PBM binding z-score [1] | PBM binding z-score [2] | PBM binding z-score [3] | PBM binding z-score [4] | PBM binding z-score [5] | PBM binding z-score [6] | PBM binding z-score [7] | PBM binding z-score [8] | PBM binding z-score [9] | PBM binding z-score [10]
1 | CCGACTGGGGCACAAGGTTACCATAAGCCAGCCC | 0.122 | 1.73 | -0.433 | 0.74 | -1.16 | 2.2 | 2.92 | 3.16 | 0.724 | 2.49
2 | CCTACTGGGCCAGGGTCATTGATCAGTCAAAGCA | 2.51 | 2.16 | 0.0124 | 2.58 | -1.02 | 4.14 | 3.23 | 3.68 | 0.898 | 2.87
3 | GCTATTAGTTGAGAGGGCAACCGAATGATTCTCG | 0.249 | 0.428 | 0.355 | 0.434 | -0.23 | 1.38 | 1.03 | 2.25 | 0.553 | 1.53
4 | CGAACTAGGTCAGAACAGGACAGTAAAGGATGAT | 1.48 | 0.875 | -0.0273 | 0.738 | -0.326 | 3.33 | 5.37 | 4.63 | 1.83 | 3.65
5 | CGAACGAGGGCAGGAGTTGATAGCAAATGCCGAT | -0.327 | -0.217 | -0.463 | -0.569 | -1 | 0.441 | 1.17 | 1.46 | -0.21 | 1.07
6 | AGAATGAGGTTAAGATCAGGTAAACAGAATACAT | 2.45 | 4 | -0.00313 | 2.24 | -0.136 | 3.9 | 2.61 | 2.31 | 0.859 | 1.75
7 | ATACCAAGGTGATCATGAGGTCGTTGATACTAAC | 1.75 | 1.61 | 0.874 | 1.38 | -0.0501 | 1.89 | 0.785 | 0.728 | 0.266 | 0.604
8 | TAGCCTAGGACAGATCGGGCCAGTATACGCTATA | -1.33 | -1.15 | -0.706 | -1.34 | -0.794 | -1.96 | 0.367 | -0.842 | -0.355 | -0.623
9 | TCTCGGACGACACGAAGGTCAGAGCTTTCCAGAG | 1.58 | 0.965 | -0.0974 | 1.17 | -0.374 | 1.96 | 0.474 | 1.77 | 2.37 | 2.15
10 | ATCTAAAGGTCGACGAGGTGAGTATACACCGTTT | 4.77 | 4.07 | 0.832 | 3.04 | 0.727 | 4.38 | 3.31 | 3.51 | 1.21 | 2.67
11 | CCCGAAAGGTCGTGCTCAGGTGAGTATACCAAAC | 5.73 | 4.05 | 0.438 | 3.37 | 0.415 | 4.94 | 2.94 | 3.87 | 0.899 | 2.53
12 | TCTTGTAGCTCAATAGAGGTTAAGAAAGTGCGCT | 0.285 | 3.13 | 0.267 | 1.49 | -0.618 | 1.52 | -0.424 | 0.893 | 1.96 | 1.41
13 | CAAACTAGGTCACCGGAAGGTCAAAGTGCGCATG | 6.51 | 6.25 | 5.26 | 5.66 | 1.52 | 6.36 | 9.79 | 7.84 | 5.91 | 7.97
14 | CCTACTGGGCCATTCAGAGGTCATTCATCATATG | 2.68 | 4.55 | 6.9 | 4.38 | 0.909 | 3.72 | 2.08 | 3.3 | 0.754 | 2.26
15 | CCGAGTAGGTTATGGGGCATTCATGCAACGGTGA | 0.225 | 0.548 | -0.0106 | 0.797 | -0.214 | 2.26 | 3.65 | 4.6 | 3.02 | 4.44
16 | CCTTACGGGTCAAGGTTATAGTACGGGTGGTACG | 6.07 | 3.88 | 0.501 | 3.24 | 0.225 | 5.17 | 4.78 | 4.77 | 1.91 | 3.37
17 | CGTCCAAGGTCAGAGAAGTCAGTGAATGCCGAGT | 4.48 | 2.9 | 0.222 | 2.17 | -0.0616 | 3.73 | 1.89 | 2.54 | 0.704 | 1.5
18 | GCTGCTAGGTCAACTGATGGTCAGCTACAGCTCG | 4.25 | 2.91 | 0.26 | 1.97 | 0.014 | 3.65 | 2.65 | 2.9 | 0.862 | 1.99
